We go through 18 molecules from PubChem BioAssay (NCATS).

Inconclusive results are not listed. Unmarked numbers belong to inactive results. Activity calls are given as the source filed them. The call rests on the fitted dose curve; in most records, active means well fitted curve in the direction sought with a large enough effect; inconclusive means small, poorly fitted or top-dose-only effect, or another doubt; inactive means no such curve, though single readings can be large; an effect the other way counts as inactive or inconclusive.

The nature of one assay: Cell Viability - N2a (AID 540).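 Further: plate controls were DMSO alone for no effect and tamoxifen control for full effect; nearly all actives have a fitted effect of over 45% in size.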 Conditions: N2a mouse neuroblastoma cell viability; series mostly up to 92.2 µM. An outline of the steps:
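Mouse neuroblastoma N2a cells, 1500/well, exposed to compounds 40 h at 37 °C in complete medium. Viability measured as cellular ATP by CellTiter-Glo luminescence; AC50 from Hill fits of concentration-response.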
Turning to `Nc1ccc(S(=O)(=O)c2ccc(N)cc2)cc1`, the result was inactive.

As to `CC1CC(OC(=O)c2ccccc2O)CC(C)(C)C1` (stereo unspecified), the outcome was inactive.

Take `Cc1cc(=O)[nH]c(=S)[nH]1`: the molecule was classed as inactive.

For the molecule `CC(=O)Nc1ccc(C(=O)O)cc1`, the outcome was inactive.

For the molecule `CCN(CC)C(=O)c1cccc(C)c1`, the molecule was classed as inactive.

Regarding `CCCCCC(N)=O`, the molecule was classed as inactive.

On to `CC(=O)Nc1cccc(O)c1`, for which the call was inactive.

Regarding `CCCC(O)C(CC)CO` (stereo unspecified), the outcome was inactive.

For `O=C(O)CCCCC1CCSS1` (stereo unspecified), the outcome was inactive.

Take `C=CCNC(N)=S`: the outcome was inactive.

As for `CC(=O)Nc1ccccc1`, the molecule was called inactive.

As to `CC(=O)OCC(COC(C)=O)OC(C)=O`, the molecule was classed as inactive.

On to `O=C1c2cccc(O)c2C(=O)c2c(O)cccc21`, for which the outcome was inactive.

`CCCCCCCC(=O)OCC(COC(=O)CCCCCCC)OC(=O)CCCCCCC`: the result was inactive.

As to `O=C1C(c2[nH]c3ccccc3c2O)=Nc2ccccc21`, the call was inactive.

On to `O=C(c1ccccc1)C(O)c1ccccc1` (stereo unspecified), for which the molecule was classed as inactive.

Turning to `FC(F)(F)C(Cl)Br` (stereo unspecified), the molecule was classed as inactive.

Another assay in a line: Cell Viability - NIH 3T3 (AID 541).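 Further: plate controls were DMSO alone for no effect and tamoxifen positive control for full effect; nearly all actives have a fitted effect of over 25% in size.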 To be noted: NIH 3T3 cell viability, qHTS; series mostly up to 92.2 µM. In outline:
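Mouse NIH 3T3 fibroblasts, 1000 cells/well, rested 5 hr at 37 °C, then exposed to compound for 40 hr at 37 °C in complete medium. Viability read as intracellular ATP by CellTiter-Glo luminescence; AC50 from Hill-equation fits of concentration-response data.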
On to `CC1CC(OC(=O)c2ccccc2O)CC(C)(C)C1` (stereo unspecified), for which the molecule was classed as inactive.

For `Cc1cc(=O)[nH]c(=S)[nH]1`, the call was inactive.

On to `CC(=O)Nc1ccc(C(=O)O)cc1`, for which the result was inactive.

As for `CCCCCC(N)=O`, the outcome was inactive.

With `CC(=O)Nc1cccc(O)c1`, the molecule was called inactive.

For the molecule `CCCC(O)C(CC)CO` (stereo unspecified), the result was inactive.

In the case of `O=C(O)CCCCC1CCSS1` (stereo unspecified), the call was inactive.

As to `C=CCNC(N)=S`, the molecule was called inactive.

Turning to `CC(=O)Nc1ccccc1`, the call was inactive.

Take `CC(=O)OCC(COC(C)=O)OC(C)=O`: the call was inactive.

For the molecule `CCCCCCCC(=O)OCC(COC(=O)CCCCCCC)OC(=O)CCCCCCC`, the result was inactive.

`O=C(c1ccccc1)C(O)c1ccccc1` (stereo unspecified): the call was inactive.

Consider `FC(F)(F)C(Cl)Br` (stereo unspecified), for which the result was inactive.

Another assay is described as follows: Cell Viability - HUV-EC-C (AID 542). Further: on the % scale 0 is the no-effect control and ±100 the full control effect; nearly all actives have a fitted effect of over 35% in size. To be noted: HUV-EC-C endothelial cell viability, qHTS; series mostly up to 92.2 µM. In outline:
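HUV-EC-C human vascular endothelial cells, 1000/well, exposed to compound for 40 hr at 37 °C in complete medium. Intracellular ATP was read by CellTiter-Glo luminescence. AC50 came from Hill-equation fits of concentration-response data.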
On the technique in general: In qHTS, concentration-response curves come from the screen itself.
For `Nc1ccc(S(=O)(=O)c2ccc(N)cc2)cc1`, the call was inactive.

As to `CC1CC(OC(=O)c2ccccc2O)CC(C)(C)C1` (stereo unspecified), the call was inactive.

In the case of `COc1ccc(O)cc1`, the result was inactive.

As to `Cc1cc(=O)[nH]c(=S)[nH]1`, the outcome was inactive.

As to `CC(=O)Nc1ccc(C(=O)O)cc1`, the result was inactive.

Regarding `CCN(CC)C(=O)c1cccc(C)c1`, the result was inactive.

On to `CCCCCC(N)=O`, for which the outcome was inactive.

With `CC(=O)Nc1cccc(O)c1`, the outcome was inactive.

Regarding `CCCC(O)C(CC)CO` (stereo unspecified), the outcome was inactive.

Consider `O=C(O)CCCCC1CCSS1` (stereo unspecified), for which the molecule was classed as inactive.

As to `C=CCNC(N)=S`, the outcome was inactive.

On to `CC(=O)Nc1ccccc1`, for which the call was inactive.

As for `CC(=O)OCC(COC(C)=O)OC(C)=O`, the outcome was inactive.

For the molecule `O=C1c2cccc(O)c2C(=O)c2c(O)cccc21`, the outcome was inactive.

For `CCCCCCCC(=O)OCC(COC(=O)CCCCCCC)OC(=O)CCCCCCC`, the result was inactive.

In the case of `O=C1C(c2[nH]c3ccccc3c2O)=Nc2ccccc21`, the result was inactive.

As for `O=C(c1ccccc1)C(O)c1ccccc1` (stereo unspecified), the molecule was called inactive.

For `FC(F)(F)C(Cl)Br` (stereo unspecified), the molecule was classed as inactive.

A further assay in a line: Cell Viability - H-4-II-E (AID 543). Further: on the % scale 0 is the no-effect control and ±100 the full control effect; nearly all actives have a fitted effect of over 35% in size. Conditions: H-4-II-E rat hepatoma viability; series mostly up to 92.2 µM. In outline:
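Rat hepatoma H-4-II-E cells, 1500 per well, treated 40 h at 37 °C in complete medium. Cellular ATP read by CellTiter-Glo luminescence; AC50 from Hill fits of concentration-response.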
In the case of `Nc1ccc(S(=O)(=O)c2ccc(N)cc2)cc1`, the molecule was called inactive.

Regarding `CC1CC(OC(=O)c2ccccc2O)CC(C)(C)C1` (stereo unspecified), the result was inactive.

With `COc1ccc(O)cc1`, the molecule was called inactive.

With `Cc1cc(=O)[nH]c(=S)[nH]1`, the result was inactive.

`CC(=O)Nc1ccc(C(=O)O)cc1`: the result was inactive.

As to `CCN(CC)C(=O)c1cccc(C)c1`, the call was inactive.

`CCCCCC(N)=O`: the molecule was called inactive.

In the case of `CC(=O)Nc1cccc(O)c1`, the outcome was inactive.

Regarding `CCCC(O)C(CC)CO` (stereo unspecified), the result was inactive.

Consider `O=C(O)CCCCC1CCSS1` (stereo unspecified), for which the molecule was called inactive.

For the molecule `C=CCNC(N)=S`, the molecule was called inactive.

Take `CC(=O)Nc1ccccc1`: the molecule was classed as inactive.

Regarding `CC(=O)OCC(COC(C)=O)OC(C)=O`, the result was inactive.

`O=C1c2cccc(O)c2C(=O)c2c(O)cccc21`: the molecule was classed as inactive.

With `CCCCCCCC(=O)OCC(COC(=O)CCCCCCC)OC(=O)CCCCCCC`, the molecule was classed as inactive.

In the case of `O=C1C(c2[nH]c3ccccc3c2O)=Nc2ccccc21`, the molecule was classed as inactive.

In the case of `O=C(c1ccccc1)C(O)c1ccccc1` (stereo unspecified), the call was inactive.

Turning to `FC(F)(F)C(Cl)Br` (stereo unspecified), the molecule was classed as inactive.

A further assay in a line: Cell Viability - SH-SY5Y (AID 544).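 Further: 0% = DMSO alone and -100% = 100 µM tamoxifen; nearly all actives have a fitted effect of over 55% in size.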 Conditions: SH-SY5Y neuroblastoma cell viability; at 92.2 µM (top of the series). In outline: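 SH-SY5Y human neuroblastoma cells (1500/well) incubated 5 h, then compound-treated 40 h at 37 °C in complete medium. Viability read as intracellular ATP by CellTiter-Glo luminescence after 20 min; AC50 from Hill-equation fits of qHTS concentration-response.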
Consider `Nc1ccc(S(=O)(=O)c2ccc(N)cc2)cc1`, for which the viability change, negative = cytotoxic is -10.9%.

`CC1CC(OC(=O)c2ccccc2O)CC(C)(C)C1` (stereo unspecified): the viability change, negative = cytotoxic was -0.877%.

On to `COc1ccc(O)cc1`, for which the viability change, negative = cytotoxic is 4.2%.

Take `Cc1cc(=O)[nH]c(=S)[nH]1`: the viability change, negative = cytotoxic was -4.62%.

For `CC(=O)Nc1ccc(C(=O)O)cc1`, the viability change, negative = cytotoxic is -7.67%.

Consider `CCN(CC)C(=O)c1cccc(C)c1`, for which the viability change, negative = cytotoxic was -22.4%.

Take `CCCCCC(N)=O`: the viability change, negative = cytotoxic is -5.16%.

On to `CC(=O)Nc1cccc(O)c1`, for which the viability change, negative = cytotoxic is 15.1%.

With `CCCC(O)C(CC)CO` (stereo unspecified), the viability change, negative = cytotoxic was -7.87%.

Take `O=C(O)CCCCC1CCSS1` (stereo unspecified): the viability change, negative = cytotoxic was -17.1%.

Regarding `C=CCNC(N)=S`, the viability change, negative = cytotoxic is -6.07%.

Consider `CC(=O)Nc1ccccc1`, for which the viability change, negative = cytotoxic was -26.9%.

Consider `CC(=O)OCC(COC(C)=O)OC(C)=O`, for which the viability change, negative = cytotoxic is 13.4%.

Take `CCCCCCCC(=O)OCC(COC(=O)CCCCCCC)OC(=O)CCCCCCC`: the viability change, negative = cytotoxic is -12.2%.

As for `O=C1C(c2[nH]c3ccccc3c2O)=Nc2ccccc21`, the viability change, negative = cytotoxic is -102% (active).

As to `O=C(c1ccccc1)C(O)c1ccccc1` (stereo unspecified), the viability change, negative = cytotoxic was -3.66%.

On to `FC(F)(F)C(Cl)Br` (stereo unspecified), for which the viability change, negative = cytotoxic is -0.71%.

A short description of the next assay: Cell Viability - Renal Proximal Tubule (AID 545).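 Further: 0% = DMSO only and -100% = 100 µM tamoxifen; nearly all actives have a fitted effect of over 40% in size.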 Conditions: renal proximal tubule cells viability, primary cells of rat origin; series mostly up to 91.7 µM. In outline: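 Rat kidney proximal tubule cells, freshly isolated; 1000 cells/well, 5 hr settle, compound 40 hr 37 °C. CellTiter-Glo 20 min RT, luminescence read. AC50 by standard Hill fit.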
As for `Nc1ccc(S(=O)(=O)c2ccc(N)cc2)cc1`, the molecule was called inactive.

Regarding `CC1CC(OC(=O)c2ccccc2O)CC(C)(C)C1` (stereo unspecified), the result was inactive.

With `COc1ccc(O)cc1`, the outcome was inactive.

Regarding `Cc1cc(=O)[nH]c(=S)[nH]1`, the outcome was inactive.

Turning to `CC(=O)Nc1ccc(C(=O)O)cc1`, the molecule was classed as inactive.

With `CCN(CC)C(=O)c1cccc(C)c1`, the result was inactive.

Regarding `CCCCCC(N)=O`, the result was inactive.

In the case of `CC(=O)Nc1cccc(O)c1`, the result was inactive.

In the case of `CCCC(O)C(CC)CO` (stereo unspecified), the outcome was inactive.

As to `O=C(O)CCCCC1CCSS1` (stereo unspecified), the molecule was classed as inactive.

Consider `C=CCNC(N)=S`, for which the call was inactive.

For `CC(=O)Nc1ccccc1`, the result was inactive.

Turning to `CC(=O)OCC(COC(C)=O)OC(C)=O`, the result was inactive.

On to `O=C1c2cccc(O)c2C(=O)c2c(O)cccc21`, for which the molecule was called inactive.

For `CCCCCCCC(=O)OCC(COC(=O)CCCCCCC)OC(=O)CCCCCCC`, the result was inactive.

Take `O=C1C(c2[nH]c3ccccc3c2O)=Nc2ccccc21`: the call was inactive.

For the molecule `O=C(c1ccccc1)C(O)c1ccccc1` (stereo unspecified), the molecule was called inactive.

As for `FC(F)(F)C(Cl)Br` (stereo unspecified), the outcome was inactive.
